“And” between values parts separate entries of the source, which are not always exact repeats. Equal values may be shown once. Records with an inconclusive call do not appear. Some structures have more than one record in an assay (separate samples or runs), and their calls can disagree. The source made the active and inactive calls. The calls were made as follows, unless noted: active = hit-call score of the fitted dose curve at least 0.9, where 1 is the maximum; inconclusive = response in the unintended direction; inactive = score below 0.9.
Tests used:
[1] = target: Estrogen-related receptor gamma (Homo sapiens) (UniProt P62508); experiment: ATG_ERRg_TRANS: Attagene TRANS-FACTORIAL HepG2 Assay for human Estrogen-Related Receptor gamma (ERRg) (AID 2282977); details: HepG2 Attagene TRANS reporter, ERRg transactivation;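 also: hits increase reporter signal over DMSO so potencies reflect activators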
Chain of Estrogen-related receptor gamma (Homo sapiens) (P62508 whole entry, looked up, the tested form may be a part): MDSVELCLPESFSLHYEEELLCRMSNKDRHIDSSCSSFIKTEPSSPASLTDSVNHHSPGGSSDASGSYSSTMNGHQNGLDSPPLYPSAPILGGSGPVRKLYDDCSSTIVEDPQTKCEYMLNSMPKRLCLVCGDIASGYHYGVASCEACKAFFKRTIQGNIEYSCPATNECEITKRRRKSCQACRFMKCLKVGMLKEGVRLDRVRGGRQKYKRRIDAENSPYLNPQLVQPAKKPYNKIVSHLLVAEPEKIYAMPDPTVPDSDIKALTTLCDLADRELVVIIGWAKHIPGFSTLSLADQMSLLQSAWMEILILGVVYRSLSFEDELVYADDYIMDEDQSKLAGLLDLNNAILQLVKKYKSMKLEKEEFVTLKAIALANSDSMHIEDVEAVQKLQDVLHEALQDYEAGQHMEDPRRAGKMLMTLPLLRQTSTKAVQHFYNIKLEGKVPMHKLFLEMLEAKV
Summary of the method: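 HepG2 cells transiently transfected with multiplexed GAL4-UAS reporter units and chimeric NR-Gal4 constructs were exposed to test chemicals for 24 h. Reporter mRNA was measured by RT-PCR, 6-FAM primer extension, HpaI digestion and capillary electrophoresis; gain-of-signal versus DMSO.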

[2] = target: Glucocorticoid receptor (Homo sapiens) (UniProt P04150); experiment: ATG_GR_TRANS: Attagene TRANS-FACTORIAL HepG2 Assay for human Glucocorticoid Receptor (GR) (AID 2282978); details: HepG2 Attagene TRANS GR reporter, mRNA transcription;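 also: activators score as hits since higher reporter transcript over DMSO is fitted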
Chain of Glucocorticoid receptor (Homo sapiens) (P04150 whole entry, looked up): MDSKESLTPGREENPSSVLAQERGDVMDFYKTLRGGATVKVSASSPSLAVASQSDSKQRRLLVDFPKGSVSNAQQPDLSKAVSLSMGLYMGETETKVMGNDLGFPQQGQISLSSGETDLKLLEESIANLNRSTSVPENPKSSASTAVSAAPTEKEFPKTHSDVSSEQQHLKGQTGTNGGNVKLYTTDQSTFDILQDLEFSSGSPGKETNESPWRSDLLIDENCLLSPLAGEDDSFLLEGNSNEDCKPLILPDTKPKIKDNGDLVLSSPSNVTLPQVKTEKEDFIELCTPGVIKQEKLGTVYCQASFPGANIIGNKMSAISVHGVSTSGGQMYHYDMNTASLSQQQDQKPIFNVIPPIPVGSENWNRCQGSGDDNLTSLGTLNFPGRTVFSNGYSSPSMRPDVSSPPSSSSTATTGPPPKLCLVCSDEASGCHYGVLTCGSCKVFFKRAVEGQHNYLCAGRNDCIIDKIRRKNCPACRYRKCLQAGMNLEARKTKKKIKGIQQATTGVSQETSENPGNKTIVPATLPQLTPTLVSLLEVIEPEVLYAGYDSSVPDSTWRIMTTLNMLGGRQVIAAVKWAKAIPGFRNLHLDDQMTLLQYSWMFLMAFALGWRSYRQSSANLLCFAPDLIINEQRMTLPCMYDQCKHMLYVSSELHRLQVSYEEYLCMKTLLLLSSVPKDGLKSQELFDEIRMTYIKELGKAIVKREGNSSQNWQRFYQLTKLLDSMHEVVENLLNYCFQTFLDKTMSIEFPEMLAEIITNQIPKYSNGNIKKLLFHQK
Summary of the method: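 After 24 h incubation with test chemical, transfected HepG2 cells were lysed for RNA; reporter cDNA was amplified, FAM-labelled, HpaI-digested and sized on a capillary analyser. Signal gain relative to DMSO was scored.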

[3] = target: Bile acid receptor (Homo sapiens) (UniProt Q96RI1); experiment: ATG_FXR_TRANS: Attagene TRANS-FACTORIAL HepG2 Assay for Farnesoid X Receptor (FXR) (AID 2282979); details: HepG2 Attagene TRANS FXR-GAL4 reporter transcription;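 also: hits raise reporter mRNA above DMSO so AC50 marks FXR activation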
Chain of Bile acid receptor (Homo sapiens) (Q96RI1 whole entry, looked up, the tested form may be a part): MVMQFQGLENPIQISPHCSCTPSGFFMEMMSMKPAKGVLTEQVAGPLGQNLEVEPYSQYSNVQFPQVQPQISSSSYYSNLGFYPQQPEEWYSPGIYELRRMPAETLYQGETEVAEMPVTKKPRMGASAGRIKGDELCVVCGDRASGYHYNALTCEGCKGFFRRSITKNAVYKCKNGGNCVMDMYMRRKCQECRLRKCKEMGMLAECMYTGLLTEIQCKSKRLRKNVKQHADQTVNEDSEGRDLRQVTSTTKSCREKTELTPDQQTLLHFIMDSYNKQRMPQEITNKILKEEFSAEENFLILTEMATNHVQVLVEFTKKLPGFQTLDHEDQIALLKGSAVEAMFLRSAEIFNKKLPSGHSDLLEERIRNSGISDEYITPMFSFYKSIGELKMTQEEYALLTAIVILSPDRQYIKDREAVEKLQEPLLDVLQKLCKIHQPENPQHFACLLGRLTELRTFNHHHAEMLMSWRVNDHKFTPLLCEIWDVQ
Summary of the method: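 Read-out: fluorescent reporter transcripts quantified by capillary electrophoresis after RT-PCR of total RNA. Source cells were HepG2 transiently carrying chimeric NR-GAL4 plus GAL4-UAS reporter units, dosed 24 h. Activity fitted upward relative to DMSO baseline.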

[4] = target: Oxysterols receptor LXR-beta (Homo sapiens) (UniProt P55055); experiment: ATG_LXRb_TRANS: Attagene TRANS-FACTORIAL HepG2 Assay for human Liver X Receptor beta (LXRb) (AID 2282981); details: HepG2 Attagene TRANS GAL4-LXRb reporter, mRNA
Chain of Oxysterols receptor LXR-beta (Homo sapiens) (P55055 whole entry, looked up, the tested form may be a part): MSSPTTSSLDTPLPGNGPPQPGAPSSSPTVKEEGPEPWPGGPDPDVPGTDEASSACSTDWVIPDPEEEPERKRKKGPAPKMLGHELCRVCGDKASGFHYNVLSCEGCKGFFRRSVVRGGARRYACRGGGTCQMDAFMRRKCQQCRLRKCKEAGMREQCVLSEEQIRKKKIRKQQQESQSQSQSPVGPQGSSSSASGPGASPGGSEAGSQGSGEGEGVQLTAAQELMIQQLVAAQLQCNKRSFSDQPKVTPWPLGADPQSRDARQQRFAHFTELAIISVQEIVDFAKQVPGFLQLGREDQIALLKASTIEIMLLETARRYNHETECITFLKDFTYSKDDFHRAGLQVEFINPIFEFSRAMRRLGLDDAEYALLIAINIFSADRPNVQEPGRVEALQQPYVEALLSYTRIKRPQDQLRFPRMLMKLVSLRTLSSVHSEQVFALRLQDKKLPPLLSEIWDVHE
Summary of the method: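 Gain-of-signal mRNA reporter endpoint, DMSO as negative control. Transiently transfected HepG2 cells carrying the NR-Gal4 chimera and GAL4-UAS reporter units were treated 24 h; transcripts quantified by RT-PCR and capillary electrophoresis fluorescence.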

[5] = ATG_M_06_TRANS: Attagene TRANS-FACTORIAL HepG2 Assay for M06 Transcription Factor (Internal Marker) (AID 2282983); details: HepG2 Attagene TRANS M06 internal marker reporter
Summary of the method: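 After a 24 h chemical treatment of transfected HepG2, RNA underwent DNase I treatment, reverse transcription and reporter-specific PCR; labelled, HpaI-digested products were sized by capillary electrophoresis. Signal increase relative to DMSO defined activity.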

[6] = target: Nuclear receptor subfamily 4 group A member 2 (Homo sapiens) (UniProt P43354); experiment: ATG_NURR1_TRANS: Attagene TRANS-FACTORIAL HepG2 Assay for human Nuclear Receptor Related Protein 1 (NURR1) (AID 2282985); details: HepG2 Attagene TRANS reporter, mRNA readout
Chain of Nuclear receptor subfamily 4 group A member 2 (Homo sapiens) (P43354 whole entry, looked up): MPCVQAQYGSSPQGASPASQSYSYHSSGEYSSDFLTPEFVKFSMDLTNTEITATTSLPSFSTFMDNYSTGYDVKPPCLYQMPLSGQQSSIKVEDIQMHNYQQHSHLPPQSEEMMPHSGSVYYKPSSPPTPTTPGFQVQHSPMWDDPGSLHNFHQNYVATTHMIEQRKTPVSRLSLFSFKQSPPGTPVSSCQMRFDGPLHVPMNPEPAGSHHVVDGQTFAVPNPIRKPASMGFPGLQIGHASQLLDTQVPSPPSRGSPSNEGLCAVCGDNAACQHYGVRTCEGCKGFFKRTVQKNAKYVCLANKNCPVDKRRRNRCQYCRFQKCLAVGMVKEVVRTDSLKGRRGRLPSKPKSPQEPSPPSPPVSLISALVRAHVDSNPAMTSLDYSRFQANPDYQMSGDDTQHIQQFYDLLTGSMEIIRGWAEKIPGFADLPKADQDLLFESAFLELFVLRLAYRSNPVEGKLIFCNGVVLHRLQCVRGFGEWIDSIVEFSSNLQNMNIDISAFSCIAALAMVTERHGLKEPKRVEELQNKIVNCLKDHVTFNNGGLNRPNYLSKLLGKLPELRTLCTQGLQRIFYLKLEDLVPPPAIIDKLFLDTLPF
Summary of the method: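 HepG2 / transient MRTU transfection / 24 h compound exposure / RT-PCR + CE fluorescence of reporter mRNA / gain-of-signal vs DMSO.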

[7] = target: Oxysterols receptor LXR-alpha (Homo sapiens) (UniProt Q13133); experiment: ATG_LXRa_TRANS: Attagene TRANS-FACTORIAL HepG2 Assay for human Liver X Receptor alpha (LXRa) (AID 2282980); details: HepG2 Attagene TRANS reporter, LXRa transactivation
Chain of Oxysterols receptor LXR-alpha (Homo sapiens) (Q13133 whole entry, looked up, the tested form may be a part): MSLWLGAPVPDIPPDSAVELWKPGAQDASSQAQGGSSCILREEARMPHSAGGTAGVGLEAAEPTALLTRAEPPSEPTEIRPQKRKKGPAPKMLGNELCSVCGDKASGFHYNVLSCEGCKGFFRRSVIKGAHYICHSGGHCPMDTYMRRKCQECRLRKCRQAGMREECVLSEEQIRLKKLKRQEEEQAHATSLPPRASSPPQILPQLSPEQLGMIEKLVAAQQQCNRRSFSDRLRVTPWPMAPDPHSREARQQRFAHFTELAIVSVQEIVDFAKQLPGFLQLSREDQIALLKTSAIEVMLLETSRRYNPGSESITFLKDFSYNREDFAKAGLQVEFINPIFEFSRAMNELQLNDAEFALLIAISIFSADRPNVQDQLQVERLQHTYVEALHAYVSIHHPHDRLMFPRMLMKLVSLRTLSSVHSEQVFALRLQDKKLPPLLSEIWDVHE
Summary of the method: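 Read-out: reporter transcript levels by RT-PCR plus capillary electrophoresis, fluorescence intensity. Transiently transfected HepG2, exogenous NR-GAL4 chimera, GAL4-UAS reporters; 24 h compound exposure. Activity = increase over DMSO negative control.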

[8] = ATG_M_32_TRANS: Attagene TRANS-FACTORIAL HepG2 Assay for M32 Transcription Factor (Internal Marker) (AID 2282984); details: HepG2 Attagene TRANS M32 internal marker reporter;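 also: transcript level of a background control reporter unit measured by RT-PCR and capillary electrophoresis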
Summary of the method: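 Capillary electrophoresis of 6-FAM-labelled reporter fragments gives the signal; data fitted for gain over DMSO negative control. Source: HepG2 cells bearing transient multiple reporter transcription units, 24 h exposure.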

[9] = target: Transcriptional activator Myb (Homo sapiens) (UniProt P10242); experiment: ATG_Myb_CIS: Attagene CIS-FACTORIAL HepG2 Assay for human Myeloblastosis (Myb) Proto-Oncogene Transcription Factor (AID 2282986; active = hit-call score of the fitted dose curve at least 0.9, where 1 is the maximum; inactive = score below 0.9); details: HepG2 Attagene CIS-FACTORIAL Myb reporter transcription; actives raise or lower the signal
Chain of Transcriptional activator Myb (Homo sapiens) (P10242 whole entry, looked up): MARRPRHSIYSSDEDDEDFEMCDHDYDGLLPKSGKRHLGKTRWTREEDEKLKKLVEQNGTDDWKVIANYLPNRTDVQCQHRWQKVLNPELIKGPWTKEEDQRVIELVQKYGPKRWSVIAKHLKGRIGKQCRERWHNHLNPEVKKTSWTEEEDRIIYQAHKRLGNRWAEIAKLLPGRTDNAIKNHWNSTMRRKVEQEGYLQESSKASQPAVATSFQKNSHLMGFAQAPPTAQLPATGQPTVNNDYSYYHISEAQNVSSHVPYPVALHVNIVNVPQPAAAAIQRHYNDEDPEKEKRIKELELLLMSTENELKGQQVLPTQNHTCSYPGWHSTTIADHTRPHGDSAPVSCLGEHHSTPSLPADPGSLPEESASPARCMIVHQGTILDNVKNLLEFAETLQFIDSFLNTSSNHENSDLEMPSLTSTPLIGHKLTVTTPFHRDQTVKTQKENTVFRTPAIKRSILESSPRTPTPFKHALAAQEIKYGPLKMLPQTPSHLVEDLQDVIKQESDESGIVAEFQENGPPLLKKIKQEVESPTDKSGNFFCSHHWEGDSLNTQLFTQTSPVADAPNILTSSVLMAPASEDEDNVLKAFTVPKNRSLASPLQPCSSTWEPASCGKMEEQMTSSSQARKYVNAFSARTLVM
Summary of the method: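 After 24 h of compound dosing, total RNA from transfected HepG2 cells is reverse-transcribed and the reporter sequences amplified, labeled and separated by capillary electrophoresis. Values come from bidirectional fitting against DMSO.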

[10] = target: Hepatocyte nuclear factor 4-alpha (Homo sapiens) (UniProt P41235); experiment: ATG_HNF4a_TRANS: Attagene TRANS-FACTORIAL HepG2 Assay for human Hepatocyte Nuclear Factor 4 alpha (HNF4a) (AID 2282982); details: HepG2 HNF4a transactivation reporter, mRNA readout
Chain of Hepatocyte nuclear factor 4-alpha (Homo sapiens) (P41235 whole entry, looked up, the tested form may be a part): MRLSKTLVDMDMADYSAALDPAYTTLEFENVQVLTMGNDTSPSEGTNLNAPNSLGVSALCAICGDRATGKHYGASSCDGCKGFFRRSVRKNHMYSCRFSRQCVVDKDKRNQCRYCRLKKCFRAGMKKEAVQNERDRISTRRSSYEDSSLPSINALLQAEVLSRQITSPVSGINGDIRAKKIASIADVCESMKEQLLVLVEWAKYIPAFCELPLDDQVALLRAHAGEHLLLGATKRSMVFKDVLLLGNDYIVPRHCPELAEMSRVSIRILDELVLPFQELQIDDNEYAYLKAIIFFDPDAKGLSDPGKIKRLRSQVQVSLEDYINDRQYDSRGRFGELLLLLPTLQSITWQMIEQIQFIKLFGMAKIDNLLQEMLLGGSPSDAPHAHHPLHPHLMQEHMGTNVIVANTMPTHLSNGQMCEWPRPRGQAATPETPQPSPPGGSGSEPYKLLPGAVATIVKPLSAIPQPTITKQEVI
Summary of the method: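 Gain-of-signal mRNA induction, relative to DMSO vehicle, was read after 24 h compound treatment of HepG2 cells bearing transfected GAL4-UAS reporters. Detection used RT-PCR, 6-FAM primer extension and capillary electrophoresis.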

Measured: AC50

FC(F)(F)COC(OCC(F)(F)F)OCC(F)(F)F
inactive: [1] | [2] | [3] | [4] | [5] | [6]

FC(F)C(F)(F)COCC1CO1 (centres undefined)
inactive: [1] | [3] | [7] | [5] | [8] | [6]

CC(C)c1nnc2ccc(-c3ocnc3-c3cc(F)ccc3F)cn12
inactive: [1] | [3] | [4] | [5] | [9]

OC(O)(C(F)C(O)(O)C(F)(F)F)C(F)(F)F
active: [6] 31.5 µM and 19.1 µM
not listed: [4]
inactive: all other assays above

c1ccc2cc3ccccc3cc2c1
inactive: [1] | [8]

C[C@@H](Oc1ccc(CNC(=O)c2cccnc2Oc2ccc3c(c2)OCO3)c(F)c1)C(=O)O
inactive: [1] | [3] | [4] | [5] | [8] | [6]

O=c1[nH]cnc2c1ncn2[C@H]1CC[C@@H](CO)O1
inactive: [1] | [4] | [5] | [6] | [9]

CC(C)C(=O)Nc1ccc([N+](=O)[O-])c(C(F)(F)F)c1
active: [6] 43.5 µM
not listed: [2] | [8] | [9]
inactive: all other assays above

OC(Cn1cncn1)(Cn1cncn1)c1ccc(F)cc1F
inactive: [1] | [4] | [6] | [9]

CCCOc1ccc(S(=O)(=O)N2CCN(CC)CC2)cc1-c1nc2c(CC)n(Cc3ccccn3)nc2c(=O)[nH]1
inactive: [1] | [3] | [4] | [5] | [8] | [6]

O=C(NO)C1(NS(=O)(=O)c2ccc(Oc3ccc(F)cc3)cc2)CCOCC1
not listed: [2] | [3] | [9]
inactive: all other assays above

O=C(Cl)C(F)(F)C(F)(F)C(F)(F)C(=O)Cl
not listed: [2] | [6]
inactive: all other assays above

S=P(N1CC1)(N1CC1)N1CC1
not listed: [2] | [9]
inactive: all other assays above

OC[C@H]1O[C@@](CO)(O[C@H]2O[C@H](CO)[C@@H](O)[C@H](O)[C@H]2O)[C@@H](O)[C@@H]1O
inactive: [1] | [3] | [5] | [8] | [6] | [9]

FC(F)=C(F)C(F)(F)C(F)(F)C(F)(F)C(F)(F)C(F)(F)C(F)(F)F
inactive: [1] | [3] | [7] | [8] | [6]

OCc1ccccc1
active: [6] 14.2 µM
inactive: [1] | [2] | [4] | [10] | [5] | [8] | [6]

FC(F)(F)C(F)(F)C(F)(F)C(F)(F)C(F)(F)C(F)(F)I
not listed: [2] | [10]
inactive: all other assays above

Cc1nc(-c2ccccn2)ncc1C(=O)Nn1cc(C)c2cc(F)ccc21
inactive: [1]

OCCC(F)(F)C(F)(F)C(F)(F)C(F)(F)F
not listed: [2]
inactive: all other assays above

O=S(=O)(O)CCC(F)(F)C(F)(F)C(F)(F)C(F)(F)C(F)(F)C(F)(F)F
not listed: [2] | [9]
inactive: all other assays above

NNC(=O)c1ccncc1
inactive: [1] | [4] | [5] | [8]

Cc1nccn1-c1ccc(Sc2cccc(C3(C(N)=O)CCOCC3)c2)cc1
active: [6] 14.3 µM
not listed: [2] | [7] | [8]
inactive: all other assays above

C[Si](C)(C)C(F)(F)C(F)(F)C(F)(F)F
not listed: [2] | [9]
inactive: all other assays above

OCc1c[nH]c2ccccc12
active: [6] 18.8 µM and 14.4 µM
inactive: [1] | [3] | [7] | [4] | [10] | [5] | [8] | [6] | [9]

OCCNCCO
inactive: [1] | [10] | [5] | [8]

CCOc1ccc2[nH]cc(C(=O)NCc3ccccc3)c(=O)c2n1
inactive: [1] | [10] | [5] | [8] | [6] | [9]

Source: PubChem BioAssay (EPA / NIEHS)
